Test results from PubChem BioAssay.

Legend:
[1] = target: Tumor necrosis factor receptor superfamily member 10B (Homo sapiens) (UniProt O14763); test: caspase-8 TRAIL sensitization, hit retest, confirmation, cell-based, NB7+caspase-8, with/without TRAIL, luminescence panel (AID 651596); settings: NB7 neuroblastoma + caspase-8, TRAIL sensitization, luminescence viability, with TRAIL, mean of runs, at 10 µM, stronger effect = higher value
[2] = as above; settings: NB7 neuroblastoma + caspase-8, without TRAIL, luminescence viability, without TRAIL, mean of runs, at 10 µM

Tumor necrosis factor receptor superfamily member 10B (Homo sapiens), sequence (O14763 whole entry, looked up): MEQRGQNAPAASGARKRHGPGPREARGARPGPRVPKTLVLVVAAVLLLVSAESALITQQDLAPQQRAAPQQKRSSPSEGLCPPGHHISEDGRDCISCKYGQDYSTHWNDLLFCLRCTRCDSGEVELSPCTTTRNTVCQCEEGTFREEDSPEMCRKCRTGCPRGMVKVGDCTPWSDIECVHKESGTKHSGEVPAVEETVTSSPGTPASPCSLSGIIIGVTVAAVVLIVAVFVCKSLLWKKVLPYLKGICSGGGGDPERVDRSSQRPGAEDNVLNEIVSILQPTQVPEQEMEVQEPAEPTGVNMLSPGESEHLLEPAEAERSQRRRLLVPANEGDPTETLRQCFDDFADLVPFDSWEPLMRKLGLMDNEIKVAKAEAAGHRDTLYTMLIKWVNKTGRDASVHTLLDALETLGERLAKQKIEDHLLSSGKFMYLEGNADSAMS

Compound | activity [1] | activity [2]
Cn1c(=S)[nH]c2sc3c(c2c1=O)CCC(C(C)(C)C)C3 (stereo unspecified) | 86.4% | 78%
COc1cccc(C(=O)/C=C2\Sc3ccccc3N2C)c1 | 56.7% | 29.4%
CCN(Cc1ccccc1)S(=O)(=O)c1ccc(C(=O)N(CCCN(C)C)c2nc3cc(C)cc(C)c3s2)cc1 | 23.3% | -11.7%
CC(C)(CNC(=O)c1ccc([N+](=O)[O-])c(Cl)c1)CNC(=O)c1ccc([N+](=O)[O-])c(Cl)c1 | 54.5% | 60.3%
CN(C)c1ccc(-c2nc3ccccc3c(=O)[nH]2)cc1 | 91.9% | 92.5%
CC(=O)Oc1ccccc1C(=O)C=Cc1cccc([N+](=O)[O-])c1 | 36.3% | 76.7%
N#Cc1ccc(NC(=O)Nc2ccc(Cl)cc2)cc1 | 81% | 65.3%
Cc1ccc(CNc2nc3ccccc3n2C)cc1 | 59.8% | 53.8%
COC(=O)[C@@H]1Cc2c([nH]c3ccccc23)C(C)(C)N1C(=O)CCl | 99% | 98%
CC(=O)Nc1ccc2nc(-c3ccccc3)cn2c1 | 46.1% | 52.6%
Cc1ccc2cc(NC(=O)c3cccc(F)c3)ccc2n1 | 21.3% | 10.6%
Nc1ccccc1C#CC(=O)c1ccccc1 | 33.9% | 94.2%
Nc1nnnn1/N=C/C(Br)=C/c1ccccc1 | 68.6% | 88.8%
CCOC(=O)c1cnc(-n2nc(C)cc2C)nc1N(C)C | 55.4% | 52.1%
COc1ccc(CSc2nc3ccccc3[nH]2)cc1 | 70.8% | 83.3%
COc1ccc(CC(=O)Nc2cccc(-c3nnc(-c4ccccc4)o3)c2)cc1OC | 78.9% | 59.8%
COc1cc(/C=N/NC(=O)c2nnn(-c3nonc3N)c2C)ccc1OCc1ccc(Cl)cc1 | 39% | 20.6%
O=C(Nc1nc2cc3c(cc2s1)OCCO3)c1ccc([N+](=O)[O-])o1 | 63.8% | 84.1%
CC(C)[C@@H](CO)NC(=O)c1ccc2c3n(nc2c1)-c1ccccc1CO3 | 71.1% | 71.6%
Cc1cc(C)c(C)c(S(=O)(=O)N2CCN(c3ncnc4ccccc34)CC2)c1C | 40.2% | 40.1%
O=C(CCl)Nc1ccc(-c2ccccc2)cc1 | 99.3% | 99.7%
CCCCCCN(C(=O)CCl)c1ccccc1 | 98.8% | 99.2%
COc1cccc(Nc2nc(N)nc(CCl)n2)c1 | 98.4% | 92%
